TIM10 inh: inhibits growth of TIM10 yeast strain; S. cerevisiae TIM10 strain growth, BacTiter-Glo luminescence, 24 h; inhibition, % at 10 µM; 330,000 compounds, 1.4% hits; AID 463195;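 active = inhibition of 40% or more at the single tested concentration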;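 note: wild-type TIM10 isogenic control strain grown at permissive 25 °C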
PfHsp90 yeast 2: reduces growth (ATP signal) of yeast expressing P. falciparum Hsp90. S. cerevisiae expressing PfHsp90, BacTiter-Glo ATP, 48 h; yeast lacking PDR1 and PDR3 efflux regulators. inhibition, % at 9.4 µM. 310,000 compounds, 0.32% hits;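 active = every replicate shows inhibition above about 80%, whatever the replicate mean, limit read from the data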
tim23-1 inh: tim23-1 yeast growth inhibition; AID 463212; 330,000 compounds, 1.3% hits; S. cerevisiae tim23-1 growth, BacTiter-Glo luminescence, 24 h; inhibition, % at 20 µM;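 active = growth inhibition of the mutant yeast at or above 50%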;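 note: temperature-sensitive mutant grown at 25 °C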
tim10-1 inh: tim10-1 yeast growth inhibition | 330,000 compounds, 2.2% hits | S. cerevisiae tim10-1 ts strain growth, BacTiter-Glo, 24 h | inhibition, % at 20 µM | AID 463190;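 active = inhibition of at least 40%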;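 note: mutant grown at 25 °C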
Rce1 inh: inhibitors of yeast Ras-converting enzyme | calls only | Q03530 | AID 2563 | 290,000 compounds, 0.27% hits | yeast membranes, quenched prenylated peptide cleavage fluorescence;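 active = fall in fluorescence gain of 50% or more versus controls, with final raw signal at or below 3038400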
Target sequence (Q03530 whole entry, looked up): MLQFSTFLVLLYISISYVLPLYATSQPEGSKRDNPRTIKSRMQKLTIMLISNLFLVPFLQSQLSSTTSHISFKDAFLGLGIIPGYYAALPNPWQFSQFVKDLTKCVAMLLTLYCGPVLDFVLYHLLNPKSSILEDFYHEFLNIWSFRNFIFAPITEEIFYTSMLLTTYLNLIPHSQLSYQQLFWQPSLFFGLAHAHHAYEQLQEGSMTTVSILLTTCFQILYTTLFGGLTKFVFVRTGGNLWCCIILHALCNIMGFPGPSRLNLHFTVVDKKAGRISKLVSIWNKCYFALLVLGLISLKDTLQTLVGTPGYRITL
tim10-1 confirm: confirmation of tim10-1 mutant yeast growth inhibitors. 7,400 compounds, 56% hits. shares compounds with tim10-1 inh. S. cerevisiae tim10-1 ts strain growth, BacTiter-Glo, 24 h. inhibition, % at 20 µM;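 active = inhibition of yeast growth at or above a set limit in either of two repeat tests at 20 µM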;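 note: tim10-1 mutant grown at permissive 25 °C to find synthetic lethal compounds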
tim10 confirm: TIM10 yeast growth inhibition, confirmed; 4,600 compounds, 63% hits; S. cerevisiae tim10 strain growth, BacTiter-Glo luminescence, 24 h; shares compounds with TIM10 inh; inhibition, % at 10 µM; AID 463215;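 active = inhibition of yeast growth at or above a set limit in either of two replicates at 10 µM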; note: this counterscreen used the strain with wild-type TIM10
tim23-1 conf: confirmation of tim23-1 mutant yeast growth inhibitors; AID 463218; S. cerevisiae tim23-1 growth, BacTiter-Glo luminescence, 24 h; inhibition, % at 20 µM; 4,400 compounds, 83% hits; shares compounds with tim23-1 inh;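 active = inhibition above about 39% in either of two replicate wells at 20 µM, limit read from the data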;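 note: temperature-sensitive tim23-1 mutant grown at 25 °C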
Of the large screens only hits and unclear results are named; the others gave an inactive call (follow-up assays come after a bar, where shown). In the library only some 3.7% were active in any assay of this set; here they are far more common.

COc1cc(/C=C(/C#N)C(=O)NCc2ccccc2)cc(OC)c1OC	tim23-1 inh 62.6, tim10-1 inh 55.0 | tim10-1 confirm 49.1 | tim23-1 conf 60.5
CN(C)C(=O)c1cn(-c2ccccc2)nc1-c1cccc([N+](=O)[O-])c1	none
Cc1csc(NC(=O)C2CCCN(S(=O)(=O)c3ccc(Br)s3)C2)n1 (stereo not given)	tim23-1 inh 55.0, tim10-1 inh 46.2 | tim10-1 confirm 37.9 | tim23-1 conf 50.7
COc1ccc2c(=O)c(-c3nc(C)cs3)coc2c1	TIM10 inh 63.8, tim23-1 inh 51.7, tim10-1 inh 42.8 | tim10-1 confirm 32.5 | tim10 confirm inactive | tim23-1 conf 65.5
N/C(=N\OC(=O)COc1ccccc1Cl)c1ccc(Cl)cc1	TIM10 inh 54.1, tim23-1 inh 60.2, tim10-1 inh 69.5 | tim10-1 confirm 49.0 | tim10 confirm 42.5 | tim23-1 conf 76.2
Cc1ccc(-c2nc(N/N=C/c3ccncc3)c3ccccc3n2)cc1	TIM10 inh 60, tim23-1 inh 76, tim10-1 inh 74 | tim10-1 confirm 69 | tim10 confirm 60 | tim23-1 conf 81
CCCCOc1ccc(-c2cc(C(=O)NNC(=S)NCC)c3ccccc3n2)cc1	TIM10 inh 47.3, tim23-1 inh 67.4, tim10-1 inh 71.5 | tim10-1 confirm 70.0 | tim10 confirm 46.2 | tim23-1 conf 73.8
COc1ccc(C(=O)/C=C2/C(=O)Nc3ccccc32)c(OC)c1	TIM10 inh 68.1, tim23-1 inh 70.2, tim10-1 inh 49.9 | tim10-1 confirm 58.8 | tim10 confirm 66.6 | tim23-1 conf inactive
S=c1[nH]nc(-c2ccccc2)n1Cc1ccccc1	none
O=c1c2ccccc2nc2c3ccccc3c(NCc3ccccn3)nn12	TIM10 inh 70.7, tim10-1 inh 71.4 | tim10-1 confirm 65.0 | tim10 confirm 63.2
O=C(NC(=O)c1ccc(Cl)cc1)Nc1ccc(-c2cnco2)cc1	none (no result: PfHsp90 yeast 2)
OCCCNC(=S)Nc1ccc(Oc2ccccc2)cc1	none
CCCN(CCC)C1CC(=O)N(Cc2ccccc2)C1=O (stereo not given)	TIM10 inh 41.5, PfHsp90 yeast 2 inconclusive, tim10-1 inh 53.3 | tim10-1 confirm 47.1 | tim10 confirm 38.6
Cc1ccc(OCCCC(=O)ON=C(N)c2ccccc2C)cc1	TIM10 inh 41.1, tim23-1 inh 62.4, tim10-1 inh 60.1 (no result: Rce1 inh) | tim10-1 confirm 63.5 | tim10 confirm 50.3 | tim23-1 conf 61.4
Cc1cc(O)c(N=Nc2ccc(C(=O)O)cc2)cc1C	none (no result: TIM10 inh, tim23-1 inh, tim10-1 inh, Rce1 inh)
COc1ccccc1NS(=O)(=O)c1cccc(C(=O)N2CCCC2)c1	none (no result: Rce1 inh)
COc1ccc(-c2cn3cccnc3n2)cc1NC(=O)c1cc(OC)c(OC)c(OC)c1	none
CCc1noc(C)c1C(=O)Nc1nc(-c2cc(OC)ccc2OC)cs1	none
Cc1ccccc1NC1=CC(=O)CC(C)(C)C1	none
COc1cccc(CCNC(=O)CCCC(=O)c2ccccc2)c1	none
Oc1ccccc1N=Cc1c(O)ccc2ccccc12	tim23-1 inh 66, tim10-1 inh 42 | tim10-1 confirm inactive | tim23-1 conf 79
CC(=O)c1cccc(NC(=O)c2ccco2)c1	none (no result: Rce1 inh)
COc1cccc(-c2noc(CCC(=O)NCC3CCCO3)n2)c1 (stereo not given)	none
Nc1ccc2c(c1)Nc1ccccc1CC2	none
CN1C2CCC1/C(=C\c1ccccc1)C(=O)/C2=C\c1ccccc1	TIM10 inh 45.3, tim23-1 inh 53.4, tim10-1 inh 46.8 | tim10-1 confirm 36.4 | tim10 confirm inactive | tim23-1 conf 54.8
O=C(Nc1ccc(Br)cc1)c1ccc(F)c(S(=O)(=O)N2CCN(c3ccccn3)CC2)c1	none
O=C(N[C@@H](Cc1ccccc1)C(=O)NCCc1c[nH]c2ccccc12)c1ccco1	none
COc1ccc(CNC(=S)Nc2cccc(F)c2)cc1	none
O=[N+]([O-])c1ccc(NC(=S)N2CCc3ccccc32)cc1	tim23-1 inh 54.2, tim10-1 inh 49.4 | tim10-1 confirm 41.7 | tim23-1 conf 48.7
C=CCSc1n[nH]c(-c2ccc(OCCCC)cc2)n1	TIM10 inh 56.1, tim23-1 inh 72.1, tim10-1 inh 41.2 (no result: PfHsp90 yeast 2) | tim10-1 confirm inactive | tim10 confirm 48.0 | tim23-1 conf 67.1
CC(C)N1C(=O)S/C(=C/c2ccc3c(c2)n(C)c(=O)n3C)C1=O	none
Cc1ccc(CNC(=O)C2CCCN(S(=O)(=O)c3cccc4nonc34)C2)cc1 (stereo not given)	none
CCOc1ccc2nc(NC(=O)C3(C)CC3(Br)Br)sc2c1 (stereo not given)	tim23-1 inh 73.6, tim10-1 inh 49.5 | tim10-1 confirm 40.4 | tim23-1 conf 38.0
N/C(=N\OC(=O)C1CCCCC1)c1ccc(Cl)cc1	TIM10 inh 48.0, tim23-1 inh 53.2, tim10-1 inh 62.7 | tim10-1 confirm 52.6 | tim10 confirm 43.3 | tim23-1 conf 38.0
CNC(=S)/N=C/NOCc1ccc(Cl)cc1Cl	TIM10 inh 50.7, tim23-1 inh 58.3, tim10-1 inh 65.8 | tim10-1 confirm 46.8 | tim10 confirm 61.7 | tim23-1 conf 66.5
O=C1c2ccccc2-c2onc3ccc(Oc4ccccc4)c1c23	TIM10 inh 56.5, tim23-1 inh 77.2, tim10-1 inh 75.7 | tim10-1 confirm 59.2 | tim10 confirm 68.2 | tim23-1 conf 85.2
NC(=O)c1cc(Br)cc2c3c([nH]c12)CCCC3	TIM10 inh 55.9, tim23-1 inh 75.9, tim10-1 inh 69.1 | tim10-1 confirm 57.6 | tim10 confirm inactive | tim23-1 conf 61.8
CC(=O)CCc1oc2ccc(NC(C)=O)cc2c1-c1ccc(C)o1	none
O=C(NCCCNC(=O)c1cnccn1)c1cccc(Cl)c1	none (no result: Rce1 inh)
Cc1cc(C)n2nc(/C(C#N)=C/c3ccccn3)c(C#N)c2n1	TIM10 inh 51.1, tim23-1 inh 51.9, tim10-1 inh 61.7 (no result: Rce1 inh) | tim10-1 confirm 58.0 | tim10 confirm 52.4 | tim23-1 conf 75.4
COc1ccc([N+](=O)[O-])c(S(=O)(=O)c2ccc(Cl)cc2)n1	TIM10 inh 83, PfHsp90 yeast 2 109, tim23-1 inh 53, tim10-1 inh 75 | tim10-1 confirm 73 | tim10 confirm 94 | tim23-1 conf 86

Screens deposited in PubChem BioAssay by several laboratories.
